Shown are actives, neighbours in structure and some others; about 3.6% of the full set was active somewhere.
Anthrax LF inh2 = anthrax lethal factor protease inhibition | P15917 | AID 588501 | 360,000 compounds, 0.12% hits | inhibition, % at 10 µM | multiplex microsphere protease cleavage assay, LF; further: plate controls were buffer without enzyme for full effect and enzyme alone for no effect
MazEF act = MazEF (E. coli) toxin RNase activation | P0AE70 | AID 504720 | FAM/BHQ RNA-DNA oligo cleavage fluorescence, 5 h | 350,000 compounds, 0.32% hits | activation, % at 20 µM; in the data active means activation above about 50%
Target sequence (P0AE70 whole entry, looked up): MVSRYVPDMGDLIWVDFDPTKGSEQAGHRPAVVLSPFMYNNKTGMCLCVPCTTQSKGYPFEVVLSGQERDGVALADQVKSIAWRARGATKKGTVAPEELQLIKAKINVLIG
Bead autofluor = compound fluorescence in toxin protease inhibitor counterscreen | compound autofluorescence counterscreen, microsphere flow cytometry; hits give high values | fluorescence intensity (concentration not given with the values) | 360,000 compounds, 3.1% hits | AID 624483; in the data active means fluorescence intensity above about 16000; inconclusive means no clear call, values can overlap the other calls
BoNT F protease = BoNT F light chain protease inhibition; inhibition, % at 10 µM; AID 588497; Multiplex microsphere protease cleavage assay, flow cytometry; 360,000 compounds, 0.22% hits; in the data active means inhibition above about 35%, passing the limit was not always enough; inconclusive means no clear call, values can overlap the other calls; further: plate controls were buffer without enzyme for full effect and enzyme alone for no effect
BoNT A protease = blocks Botulinum neurotoxin A light chain protease; multiplex microsphere protease substrate cleavage, flow cytometry; inhibition, % at 10 µM; 360,000 compounds, 0.17% hits; further: plate controls were buffer without enzyme for full effect and enzyme alone for no effect
* marks the source's active call; other numbers are inactive results; ? = inconclusive; / = not tested or not shown; + = active, no number; ! = not active in a repeat. Unless noted, no stated cut-off is given here; in the data, active means inhibition above about 30%; inconclusive means no clear call, values can overlap the other calls; inactive means below that.

SMILES | Anthrax LF inh2 | MazEF act | Bead autofluor | BoNT F protease | BoNT A protease
COc1ccccc1C1C=C(c2ccccc2)Nc2nnnn21 (centres undefined) | 2 | 1 | 20241* | 0 | ?
CCOC(=O)c1[nH]c(C)c(/C(O)=C2\C(=O)C(=O)N(CCN(C)C)C2c2cccc(OC)c2OC)c1C (centres undefined) | -4 | -2 | 18747* | 3 | 3
CC(=O)N1CCN(c2ccc(N=Cc3c(O)n(Cc4ccccc4)c(=O)[nH]c3=O)cc2)CC1 | 2 | 77* | 3094 | 3 | 0
O=C(O)CCc1ccc(-c2ccccc2)n1CC1CCCO1 (centres undefined) | -2 | -7 | 4790 | 5 | -1
CCn1cc(C=C2C(=O)c3ccccc3C2=O)c2ccccc21 | 34* | + | 3399 | 19 | 70*
CCCOP(=O)(c1ccc(N(C)C)cc1)C(O)c1cccnc1 (centres undefined) | -1 | -13 | 19815* | -4 | -1
COc1cccc(=O)c2c(C)n(-c3cc(C)cc(C)c3)c(C)c12 | -3 | -10 | 20048* | 1 | 3
CCN1CCc2c(OCC(=O)N3CCCCC3)cccc2C1=O | -4 | 2 | 4973 | 0 | -1
Cc1cc(C)n(-c2ncc3c(n2)N(CCO)CCOC3=O)n1 | 4 | 6 | 3742 | 35* | 2
CC(=NCCCO)c1c(O)[nH]c(=O)[nH]c1=O | 3 | 10 | 6289 | 5 | 0
CC(C)c1ccccc1NC(=O)COC(=O)CCN1C(=O)/C(=C\C=C\c2ccccc2)SC1=S | 18 | 48 | 2544 | 6 | 40*
COc1cc(C)c(S(=O)(=O)N2CCN=C2c2ccccc2)cc1C | -1 | -3 | 2399 | 3 | 1
CCOc1ccc(-c2csc(C3COc4ccccc4O3)n2)cc1 (centres undefined) | 0 | -5 | 23266* | -3 | 1
CCOC(=O)C1CCN(Cc2c(O)ccc3ccccc23)CC1 | -1 | -2 | 19910* | 1 | ?
CCOC(=O)C1=C(c2ccccc2)NC(=O)NC1c1ccc(OC)c(OC)c1 (centres undefined) | -6 | -6 | 4201 | 4 | 0
Cc1ccc(N=Cc2nc(-c3ccc(C)cc3)oc2O)cc1 | 1 | -10 | 3875 | -18 | -2
Cc1ccc(SCc2cc(=O)[nH]c(Nc3nc(C)c4cccc(C)c4n3)n2)cc1 | -2 | -158 | 22617* | 3 | 3
CCOC(=O)Nc1ccc(OC(=O)Oc2ccc(NC(=O)OCC)cc2)cc1 | 6 | 9 | 3468 | 2 | 0
Cc1ccc(Oc2coc3cc(OC(=O)c4cccs4)ccc3c2=O)cc1 | -2 | -30 | 16461* | -4 | 1
Cc1cc(N2CCC(C(=O)N3CCN(c4cccc(C)c4C)CC3)CC2)n2ncnc2n1 | -6 | 2 | 17532* | -6 | -5
CCN(CC)CCCn1c(=S)[nH]c2cc(C(=O)OC)ccc2c1=O | -1 | -10 | 23192* | -3 | 1
COC(=O)CNc1nc(Cl)nc(NC2CCCCC2)n1 | -8 | -19 | 3959 | ? | 3
COc1ccc(C(=O)NCc2c(C)oc(C)c2C(=O)O)cc1 | -4 | 8 | 3063 | 36* | 1
COc1cc([N+](=O)[O-])ccc1-c1ccc(/C=N\n2cnnc2)o1 | -2 | 154* | 4009 | -2 | 13
Cc1c(NC(=S)NC(=O)Cc2ccccc2)cccc1C(=O)O | -3 | 0 | 21800* | -1 | ?
SMILES | Anthrax LF inh2 | MazEF act | Bead autofluor | BoNT F protease | BoNT A protease
Cc1ccc(OCCCC(=O)NCc2ccco2)cc1 | -2 | 4 | 20751* | 8 | 6
O=C(CN1C(=O)/C(=C/c2ccccc2F)Sc2ccccc21)NCC1CCCO1 (centres undefined) | / | -5 | / | / | /
Cc1ccccc1CSCCNC(=O)CSCc1ccc([N+](=O)[O-])cc1 | -3 | -4 | 21363* | 0 | ?
Cc1c(CCO)c(=O)n(C)n1C(=O)c1ccc(F)cc1 | -2 | 0 | 5409 | 4 | 0
COc1ccc(-c2nc3oc4cc(OC)ccc4c(=O)c3c(=O)n2Cc2ccco2)cc1 | -1 | 2 | 20811* | -1 | 0
CS(=O)(=O)N1CCN(c2ccccc2NC(=O)c2cc3ccccc3o2)CC1 | 4 | 6 | 5814 | 3 | 0
CCOC(=O)c1c(C)c(C(=O)Nc2ccc3c(c2)OCCO3)c(C)n1C | 1 | -6 | 23007* | -12 | ?
CCOC(=O)C1=C(C)NC(SCC(N)=O)=C(C#N)C1c1cccs1 (centres undefined) | 1 | -7 | 3001 | -1 | 0
O=C(Nc1cccc(C(F)(F)F)c1)c1ccc(-c2ccc(F)c(F)c2)c2ccoc12 | -1 | / | 2813 | -4 | 0
COc1ccc(NC(=O)Nc2ccc(F)cc2F)c(C)c1 | 0 | -1 | 21747* | 0 | ?
CCN=c1scc(-c2ccco2)n1/N=C/c1ccc(OC)c(O)c1 | -2 | 4 | 24329* | -4 | ?
CCOC(=O)c1ccc(N2C(=O)c3n[nH]c(C)c3C2c2ccc(OC)c(OC)c2)cc1 (centres undefined) | 1 | -3 | 19224* | 4 | ?
CC1=C(C(=O)OCc2cc(C)on2)N2C(=O)[C@@H](NC(=O)OCc3cc(C)on3)[C@H]2SC1 | -13 | -1 | 3305 | 6 | 1
CC1(C)CC(NS(=O)(=O)c2ccc(C(C)(C)C)cc2)CC(C)(C)N1 | 5 | 3 | 4223 | -59 | -6
COc1ccccc1N(CC(=O)Nc1ccccc1C)S(C)(=O)=O | -2 | 9 | 10372 | 8 | 0
Cc1ccc(S(=O)(=O)N2C[C@H]3C(=O)C[C@@H](c4ccccc4)N(S(=O)(=O)c4ccccc4[N+](=O)[O-])[C@H]3C[C@H]2c2ccccc2)cc1 | -4 | / | 5232 | 1 | -1
Cc1cc(C)cc(NC(=O)CC2Oc3ccc(C)cc3NC2=O)c1 (centres undefined) | 14 | -4 | 3879 | 13 | 0
CCOC(=O)C1=C(Cc2ccc(F)cc2)C(=O)c2ccccc2C1=O | -14 | -12 | 23756* | -14 | 5
COC(=O)c1ccc(CNC(=O)Cn2cnc3c(SC)nc(N)nc32)cc1 | -1 | 6 | 2982 | -1 | 0
CC1=CC(C)=Nc2ccc(C)cc2N1 | 3 | -25 | 18983*! | -9 | 0
CC(C)(C)n1nc2c(c1NC(=O)Cc1ccc([N+](=O)[O-])cc1)CS(=O)(=O)C2 | -3 | 6 | 6379 | 0 | 1
CCCCN(C(=O)c1ccc(S(=O)(=O)N2CCC(C)CC2)cc1)C1CCS(=O)(=O)C1 (centres undefined) | / | 5 | / | / | /
CN(C)C(=O)N1CCC(C(=O)NCc2ccccc2)CC1 | 0 | -1 | 6437 | 4 | 1
CC1(c2ccc(OC(F)F)cc2)NC(=O)N(CC(=O)Nc2cccnc2Cl)C1=O (centres undefined) | 1 | 0 | 5953 | 1 | 2
COc1ccc(OC)c(NC(=O)c2ccc3c(=O)n(CCc4ccccc4)c(=S)[nH]c3c2)c1 | 3 | 52* | 10468 | -2 | 1
CCCCOC(=O)CCN1C(=O)/C(=C2\SC(=S)N(CCC(=O)OCCCC)C2=O)SC1=S | 15 | 8 | 2108 | -1 | 30*
Cc1cc(C)nc(NS(=O)(=O)c2ccc(NC(=O)CCN3C(=O)c4ccccc4C3=O)cc2)n1 | 0 | 0 | 16582* | -4 | -2
Cc1cc(C(N)=O)c2ccccc2n1 | -2 | -4 | 13135 | -8 | -1
CCOC(=O)c1sc(=S)n(-c2ccc(C)cc2)c1N | -2 | -4 | 4173 | -18 | -4

Source: PubChem BioAssay
